Most compounds without a hit are left out; they make up all but 3.5% or so of the library.
FBW7 act – FBW7 E3 ligase activators, primary screen, biochemical, AlphaScreen, human; F-box/WD repeat-containing protein 7 (Homo sapiens), Q969H0; AlphaScreen FBW7–phospho-cyclin E peptide binding, activator screen; normalized activity (activation), % at 26.1 µM; actives 0.13% (n = 650,000); in the data active means normalized activity above about 1.9%;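 further: purified mutant Fbw7 with reduced substrate affinity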
Target sequence (Q969H0 whole entry, looked up): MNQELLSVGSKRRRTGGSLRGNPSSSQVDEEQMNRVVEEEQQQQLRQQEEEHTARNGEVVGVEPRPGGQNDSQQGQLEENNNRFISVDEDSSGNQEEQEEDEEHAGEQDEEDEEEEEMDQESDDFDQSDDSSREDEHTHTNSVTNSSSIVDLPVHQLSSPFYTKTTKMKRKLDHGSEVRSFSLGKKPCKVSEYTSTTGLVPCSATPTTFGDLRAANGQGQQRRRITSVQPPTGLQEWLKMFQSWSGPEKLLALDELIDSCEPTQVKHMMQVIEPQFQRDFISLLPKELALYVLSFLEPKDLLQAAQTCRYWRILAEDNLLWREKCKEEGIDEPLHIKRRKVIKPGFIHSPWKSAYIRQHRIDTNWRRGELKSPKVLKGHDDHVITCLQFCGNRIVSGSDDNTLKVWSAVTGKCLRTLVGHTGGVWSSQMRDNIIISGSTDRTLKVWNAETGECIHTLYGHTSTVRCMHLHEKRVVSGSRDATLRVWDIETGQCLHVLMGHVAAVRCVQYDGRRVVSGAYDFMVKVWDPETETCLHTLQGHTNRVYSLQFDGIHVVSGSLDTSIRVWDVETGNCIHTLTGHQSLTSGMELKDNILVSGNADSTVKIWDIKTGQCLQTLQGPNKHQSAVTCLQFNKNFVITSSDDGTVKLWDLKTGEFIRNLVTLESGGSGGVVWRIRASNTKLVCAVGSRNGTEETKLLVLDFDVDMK
MITF primary – MITF inhibitors, primary screen, biochemical, AlphaScreen, human | Microphthalmia-associated transcription factor (Homo sapiens), O75030 | AlphaScreen MITF homodimerization, bead proximity signal | inhibition, % at 2.6 µM | actives 0.91% (n = 650,000) | AID 1259374, 2018; in the data active means inhibition above about 50%;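 further: 0% = vehicle wells with protein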
TEAD-YAP block – TEAD-YAP interaction inhibition, primary screen, TEAD-YAP interaction inhibitor project, luminescence, HEK-TIYL cells | AID 1259422, 2018 | inhibition, % at 9.12 µM | actives 1.4% (n = 640,000) | TEAD-Gal4/YAP UAS-luciferase luminescence; in the data active means inhibition above about 32%;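 further: 0% = median of test compound wells and 100% = reference inhibitor wells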
GPR151 ag – activators of human GPR151, primary screen, cell-based, PathHunter beta-arrestin, luminescence; G-protein coupled receptor 151 (Homo sapiens), Q8TDV0; PathHunter beta-arrestin GPR151 cells; activation, % at 11.2 µM; actives 1% (n = 650,000); in the data active means activation above about 4.9%;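 further: 0% = median of compound wells and 100% = cells with positive control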
MITF confirm – MITF inhibitors, retest of hits, confirmation, biochemical, AlphaScreen, triplicate; shares compounds with MITF primary; AlphaScreen MITF homodimerization, biotin/His-MITF beads; inhibition, % at 2.6 µM; actives 16% (n = 4,700); AID 1259372, 2018;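 active means inhibition above a cutoff derived from the DMSO control wells, cut at about 28% in these data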;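 further: 0% = MITF dimer wells with DMSO only; inhibitors lower the bead chemiluminescence by keeping MITF from dimerizing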
AlphaScreen DR – AlphaScreen optical interference compounds, dose response, counter-screen, biochemical, HTS; shares compounds with MITF primary; AlphaScreen optical interference counterscreen, cell-free; IC50, µM; actives 6% (n = 480); call rule not given here
AlphaScreen intf2 – AlphaScreen optical interference compounds, counter-screen for MITF inhibitor project, biochemical, triplicate; inhibition, % at 2.6 µM; LysRS AlphaScreen counterscreen, signal interference; AID 1259376, 2018; actives 7.6% (n = 4,700); shares compounds with MITF primary;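 active means inhibition above a cutoff derived from the DMSO control wells, cut at about 30% in these data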
* = called active by the depositor.

CC(CC(=O)Nc1ccccc1)NC1CCN(Cc2ccccc2)CC1 (centres undefined) was read as FBW7 act 0, MITF primary 66*, TEAD-YAP block 0, GPR151 ag 1, MITF confirm 15 and AlphaScreen intf2 10.
Screening Cc1ccccc1C(=O)Nc1c2c(nn1-c1ccc([N+](=O)[O-])cc1)CSC2 returned FBW7 act 0, MITF primary 61*, TEAD-YAP block -4, GPR151 ag 1, MITF confirm 2 and AlphaScreen intf2 9.
`O=C(/C=C/c1ccco1)/C=C/c1ccco1` gave FBW7 act 0, MITF primary 68*, TEAD-YAP block 9, GPR151 ag 1, MITF confirm 77* and AlphaScreen intf2 97*.
For Nc1ccc2oc(-c3ccc(F)cc3)nc2c1 the results were FBW7 act 0, MITF primary 2, TEAD-YAP block -2 and GPR151 ag -8.
For O=C1N/C(=C/c2ccccc2)C(=O)N1c1cccc(Cl)c1 the results were FBW7 act 0, MITF primary 9, TEAD-YAP block 0 and GPR151 ag 5.
Screening COc1cccc(NC(=O)C2C3C=CC4(O3)C2C(=O)N(Cc2ccc(C)cc2)C4C(=O)NC2CCCCC2C)c1 (centres undefined) returned FBW7 act 0, MITF primary 4, TEAD-YAP block -14 and GPR151 ag 0.
`O=[N+]([O-])c1ccc(-c2nc(C=Nc3cccnc3Cl)c(O)o2)cc1` gave FBW7 act 1, MITF primary 0, TEAD-YAP block -4 and GPR151 ag 0.
`COc1ccccc1NC(=O)c1c(NC(=O)C(C)(C)C)sc2c1CCC(C(C)(C)C)C2` (centres undefined) gave FBW7 act 0, MITF primary 2, TEAD-YAP block -1 and GPR151 ag 0.
For COC(=O)CCC(=O)Nc1ccccc1I the results were FBW7 act 0, MITF primary 12, TEAD-YAP block -3 and GPR151 ag 1.
For COc1cc(/C=C/C(=O)NCc2ccccn2)cc(OC)c1OC the results were FBW7 act 0, MITF primary -5, TEAD-YAP block -7 and GPR151 ag -1.
CCOc1ccc(N2CCN(CC(=O)Nc3ccc(SC)cc3)C2=O)cc1 was read as FBW7 act 0, MITF primary 61*, TEAD-YAP block -5, GPR151 ag -1, MITF confirm 1 and AlphaScreen intf2 15.
`O=C(c1ccncc1)N1CCN(Cc2ccco2)CC1` gave FBW7 act 0, MITF primary 76*, TEAD-YAP block -11, GPR151 ag -1, MITF confirm 4 and AlphaScreen intf2 0.
Cc1nc2nc[nH]n2c(=O)c1NS(=O)(=O)c1ccc(F)cc1 was read as FBW7 act 0, MITF primary 43, TEAD-YAP block 2 and GPR151 ag 0.
COc1ccc(CN2CCC(N3CC(C)OC(C)C3)CC2)c(OC)c1 (centres undefined) was read as FBW7 act 0, MITF primary 95*, TEAD-YAP block 10, GPR151 ag 0, MITF confirm -17 and AlphaScreen intf2 -4.
C/C=C/c1ccc(OCCCN2CCN(CC)CC2)c(OC)c1 was read as FBW7 act 0, MITF primary 63*, TEAD-YAP block -9, GPR151 ag 0, MITF confirm 7 and AlphaScreen intf2 19.
`c1ccc(-c2ccccc2OCCN2CCOCC2)cc1` gave FBW7 act 0, MITF primary 78*, TEAD-YAP block -2, GPR151 ag 1, MITF confirm 6 and AlphaScreen intf2 4.
NC(=O)NC(=O)COC(=O)c1c2c(nc3ccccc13)/C(=C\c1ccco1)CCC2 was read as FBW7 act 0, MITF primary 61*, TEAD-YAP block -4, GPR151 ag -1, MITF confirm 79*, AlphaScreen DR >7 and AlphaScreen intf2 -7.
`COc1ccc2[nH]c(C)c(CCNS(=O)(=O)c3ccc(Cl)cc3)c2c1` gave FBW7 act 0, MITF primary -8, TEAD-YAP block -3 and GPR151 ag 1.
COc1ccc(CN2CCN(Cc3ccc(OC)c(Br)c3)CC2)cc1 was read as FBW7 act 0, MITF primary 62*, TEAD-YAP block 10, GPR151 ag 0, MITF confirm 14 and AlphaScreen intf2 -3.
For O=C(NCc1cccs1)c1nn2c(C(F)(F)F)cc(-c3ccco3)nc2c1Br the results were FBW7 act 0, MITF primary 78*, TEAD-YAP block -4, GPR151 ag -1, MITF confirm 5 and AlphaScreen intf2 20.
Screening COC(=O)c1c(NC(=O)c2ccc3c(c2)OCO3)sc(C)c1C returned FBW7 act 0, MITF primary 0, TEAD-YAP block -9 and GPR151 ag 0.
`CC(C)N1CCN(C(=O)c2ccncc2)CC1` gave FBW7 act 0, MITF primary 78*, TEAD-YAP block 1, GPR151 ag -1, MITF confirm -3 and AlphaScreen intf2 0.
`COc1cc(NC(=O)COC(C)=O)cc(OC)c1` gave FBW7 act 1, MITF primary 19, TEAD-YAP block 14 and GPR151 ag -1.
Screening COc1cccc(OC)c1C(=O)N1CCN(Cc2ccco2)CC1 returned FBW7 act 0, MITF primary 61*, TEAD-YAP block 7, GPR151 ag 1, MITF confirm -5 and AlphaScreen intf2 -9.
`O=S(=O)(c1ccc(F)cc1)N1CCN(Cc2cccc(Cl)c2)CC1` gave FBW7 act 0, MITF primary 60*, TEAD-YAP block 1, GPR151 ag 1, MITF confirm 5 and AlphaScreen intf2 14.
For O=C1c2ccccc2C(=O)N1CCCCN(C(=O)c1cc([N+](=O)[O-])ccc1Cl)c1ccc(Cl)cc1 the results were FBW7 act 0, MITF primary 68*, TEAD-YAP block 11, GPR151 ag 0, MITF confirm 6 and AlphaScreen intf2 11.
Screening O=C(/C=C/c1ccco1)Nc1nnc(-c2ccco2)s1 returned FBW7 act 0, MITF primary 52*, TEAD-YAP block 30, GPR151 ag 0, MITF confirm 57*, AlphaScreen DR >6.5 and AlphaScreen intf2 8.
